Assay outcomes as filed in PubChem.
Only some compounds are listed: those with a hit (about 19% of all), similar ones and a draw of the others.
DT40 TDP1 no CPT: qHTS for Inhibitors of human tyrosyl-DNA phosphodiesterase 1 (TDP1): qHTS in cells in absence of CPT | hit rate 15% among 420,000 | AID 686978, 2013 | Potency, µM (doses to about 46.2 µM), for the others: top-dose activity change, negative = growth inhibition, usual class: inhibitors | DT40 Tdp1-/- hTDP1 cells, no CPT, ATP luminescence, 48 h; further: potency means the concentration at half of the fitted maximal effect; nearly all actives have a fitted effect of over 55% in size
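No-CPT arm: Tdp1-/-;hTDP1 DT40 cells (400/well) plus compounds, incubated ≥48 hr at 37 °C. Readout CellTiter-Glo luminescence.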
TDP1 cell CPT: DT40-hTDP1 cell growth loss with CPT. chicken DT40 Tdp1-/-;hTDP1 cells + 20 nM CPT, ATP luminescence, 48 h. hit rate 12% among 420,000. Potency, µM (doses to about 46.2 µM), for the others: at the top dose activity change, negative = growth inhibition, most hits filed as inhibitors; further: potency means the concentration at half of the fitted maximal effect; nearly all actives have a fitted effect of over 55% in size
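Chicken DT40 Tdp1-/- cells complemented with human TDP1, 400 cells/well, exposed to compounds plus 20 nM camptothecin for at least 48 h at 37 C; viability read as ATP content by CellTiter-Glo luminescence.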
HT1080-NT tox: kills 2HG-producing HT-1080-NT fibrosarcoma cells; HT-1080-NT fibrosarcoma viability, CellTiter-Glo ATP luminescence, 48 h; Potency, µM (doses to about 46.1 µM), inactives show at the highest dose activity, negative = less viability, hits mostly cytotoxic; hit rate 1.6% among 360,000;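 further: NT is the 2HG producing partner of a matched IDH1 knockdown line; potency means the concentration at half of the fitted maximal effect; 0% = DMSO-treated cells and -100% = media-only wells without cells; nearly all actives have a fitted effect of over 55% in size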
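Fibrosarcoma NT cells, 750 per well in 5% FBS RPMI, were exposed to compound for 48 hours. Viability: CellTiter-Glo luminescence.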
HT1080 IDH1KD tx: HT-1080 IDH1 knockdown cell toxicity (counter line) | HT-1080 IDH1 knockdown viability, ATP luminescence, 48 h | Potency, µM (titrated, usually from 46.1 µM), for inactives: top-dose activity, negative = toxicity, usual class: cytotoxic | hit rate 2% among 360,000;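 further: potency means the concentration at half of the fitted maximal effect; 0% = DMSO wells and -100% = cell-free medium wells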
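After a 2 h attachment period, IDH1KD HT-1080 cells took pin-transferred compound for 48 h at 37 °C; ATP-based luminescence after 10 min room-temperature reagent incubation reported viability.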
IL1B secr inh: inhibitors of inflammasome signaling (IL-1 beta secretion); THP-1 LPS/ATP IL-1B secretion, AlphaLISA, 16 h; stronger effect = lower value; activity change, % at 57.5 µM; hit rate 4.7% among 360,000; in the data active means activity change below about -50%; inconclusive means mostly about -30% to -49%
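Secreted IL-1B measured by AlphaLISA bead assay after 16 h compound exposure of THP-1 cells; compounds (final up to 57.5 uM) added 1 h before LPS (250 ng/mL) and ATP (1.25 mM) stimulation; lower signal means less secretion.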
* marks the source's active call; other numbers are inactive results; u = inconclusive; x = not tested or not shown; ! = not confirmed by another sample; [ ] = another dose, or the depositor's remark. Unless noted, the call rests on the fitted dose curve; in most records, active means well fitted curve in the direction sought with a large enough effect; inconclusive means small, poorly fitted or top-dose-only effect, or another doubt; inactive means no such curve, though single readings can be large; an effect the other way counts as inactive or inconclusive. Unless noted, on the % scale 0 is the no-effect control and ±100 the full control effect.

SMILES	DT40 TDP1 no CPT	TDP1 cell CPT	HT1080-NT tox	HT1080 IDH1KD tx	IL1B secr inh
Cc1ccc(-c2noc(CN(C(=O)COc3cc(C)cc(C)c3C)C(C)C)n2)cc1	u	23µM*	x	x	x
O=C(CCCN1CCC(O)(c2cccc(C(F)(F)F)c2)CC1)c1ccc(F)cc1	u	u	x	x	-54*
O=C(NCc1ccccc1Cl)c1cccc(OC2CCN(C(=O)C3CC3)CC2)c1	u	16µM*	-8%	-4%	-2
Cn1c2ccccc2c(=O)c2ccc(C#Cc3ccccn3)cc21	u	u	-1%	12%	-17
CCn1nc([N+](=O)[O-])c(C(C#N)c2nc3cc(C(F)(F)F)ccc3s2)c(Cl)c1=O (stereo unspecified)	23µM*	15µM*	0.63µM*	0.32µM*	-97*
O=C1CCSc2ccc(Cl)cc2N1Cc1cccc(Cl)c1	21µM*	u	-17%	-15%	13
O=CNc1cc(-c2ccoc2)cn2c(-c3ccc(F)cc3)cnc12	23µM*	13µM*	-21%	u	23
O=C(CN1C(=O)S/C(=C\C=C\c2ccccc2)C1=O)Nc1ccc(C(=O)O)cc1	-3%	-4%	1%	4%	-2
Cc1onc(-c2ccccc2)c1C(=O)OCC(=O)Nc1ccc(Cl)cc1	u	u	-8%	-21%	0
Cc1ccsc1C(=O)N(Cc1cc2ccc(F)cc2nc1N1CCC(O)CC1)CC1CCCO1 (stereo unspecified)	-5%	9%[9.04 µM]	x	x	x
COc1ccc(C2=Nc3ccccc3N(C(=O)c3ccc(C)cc3)C2C(=O)Nc2c(C)cccc2C)cc1 (stereo unspecified)	u	u	0%	-11%	0
Oc1cccc(Nc2nc(-c3ccccc3)nc3ccccc23)c1	u	u	u	u	-91*
CCN(CC)C[C@@H]1CCCCN1CC(=O)N1c2ccccc2C(=O)Nc2cccnc21	-1%	2%	x	x	x
COc1ccc(/C=C2\SC(=O)N(CCNC(=O)Cc3coc4cc(OC)ccc34)C2=O)cc1	u	u	-10%	-6%	7
C/C(O)=c1/ccc2cccc3nc(C)nc1c23	u	u	u	-24%	-53*
CN(CC(=O)Nc1ccc(F)c(F)c1F)C(=O)C1CSC2(C)CCC(=O)N12 (stereo unspecified)	0%	-22%	-1%	6%	0
CCOC(=O)C1=C(C)N(C)C(C)=C(C(=O)OCC)C1c1ccsc1	15µM*	u	-2%	0%	-15
O=C(OCc1nc2ccsc2c(=O)[nH]1)c1ccc(Cl)s1	-10%	u	2%	2%	14
CCn1c(=O)cc(SCC(=O)Nc2ccc(OC)c(OC)c2)c2ccccc21	23µM*	18µM*	-6%	-7%	u
CCN(CC)S(=O)(=O)c1ccc(N/N=C/c2ccc(OC)c(OC)c2OC)nc1	18µM*	u	2%	8%	5
C[C@H](CO)N1C[C@H](C)[C@@H](CN(C)C(=O)Nc2ccc3c(c2)OCO3)Oc2c(NC(=O)Nc3ccccc3)cccc2C1=O	u	u	6%	4%	-17
Cc1cc(C)c(S(=O)(=O)NCCc2ccncc2)c(C)c1	-4%	-2%	0%	1%	7
COc1ccccc1-c1nnc(SCC(=O)NNC(=O)c2ccccc2F)n1C	-1%	6%	3%	2%	32
Cc1ccccc1-c1nc(CN2CCC(C(=O)NCCCN3CCOCC3)CC2)c(C)o1	-6%	-28%	10µM*	-19%	-4
CC(C)C[C@H]1CNC(=S)N1C[C@H]1CCCN1C[C@H](Cc1ccccc1)N1C[C@H](Cc2ccc(O)cc2)N(CCc2ccccc2)C1=S	13µM*	23µM*	u	-29%	-28
SMILES	DT40 TDP1 no CPT	TDP1 cell CPT	HT1080-NT tox	HT1080 IDH1KD tx	IL1B secr inh
O=C(CCN1C(=O)NC2(CCCC2)C1=O)Nc1cccc(S(=O)(=O)N2CCOCC2)c1	19%	6%	0%	4%	7
Cc1cc(O)ccc1NC(=O)CCN1C(=O)c2ccc([N+](=O)[O-])cc2C1=O	-9%	-16%	9%	7%	0
CC(NC(=S)NC(=O)c1ccccc1)c1ccccc1 (stereo unspecified)	-24%	0%	-3%	3%	-23
COc1cccc(NC(=O)CCc2nnc3ccc(N4CCN(c5cccc(OC)c5)CC4)nn23)c1	u	u	2%	13%	33
CCCCn1c(SCC(=O)Nc2ccc3c(c2)OCO3)nc2c1c(=O)n(C)c(=O)n2C	u	16µM*	8%	-13%	-20
O=C1C=C(c2cc3ccccc3s2)CCC1	-26%	-17%	7%	10%	6
